# Screening results (PubChem BioAssay)
# In the library only some 5.5% were active in any assay of this set; here they are far more common.
# RORgamma inh: ROR gamma (mouse) transcription inhibition; P51450; Drosophila S2 Gal4-RORgamma UAS-luciferase reporter, 20 h; Potency, µM (series often up to 53.6 µM), without a hit: top-dose activity change, negative = inhibition, usual class: inhibitors; 310,000 tested, 5.4% active; AID 2551; note: % is set by controls: 0 for no effect and ±100 for the full control effect; nearly all actives have a fitted effect of over 60% in size
# Target sequence (P51450 whole entry, looked up, the tested form may be a part): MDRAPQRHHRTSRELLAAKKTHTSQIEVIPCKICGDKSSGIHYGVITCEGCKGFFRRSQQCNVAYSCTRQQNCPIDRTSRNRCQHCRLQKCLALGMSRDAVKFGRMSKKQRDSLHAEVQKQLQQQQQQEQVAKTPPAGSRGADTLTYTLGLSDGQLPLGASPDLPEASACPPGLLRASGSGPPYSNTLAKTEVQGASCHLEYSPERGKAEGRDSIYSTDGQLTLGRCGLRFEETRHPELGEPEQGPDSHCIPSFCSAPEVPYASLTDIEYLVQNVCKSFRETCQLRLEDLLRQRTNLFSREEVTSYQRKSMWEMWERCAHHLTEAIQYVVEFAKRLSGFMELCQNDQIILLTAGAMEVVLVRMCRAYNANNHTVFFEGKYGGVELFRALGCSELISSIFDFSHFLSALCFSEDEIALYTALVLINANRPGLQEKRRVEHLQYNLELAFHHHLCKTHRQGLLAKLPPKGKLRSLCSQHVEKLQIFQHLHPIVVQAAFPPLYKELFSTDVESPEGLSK
#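 Compounds are pin-transferred onto Drosophila Schneider cells expressing a copper-inducible Gal4–ROR gamma transactivation domain fusion. After 1 hr, copper sulfate is added to 700 uM final; luciferase is read 20 hr later.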
# Gal4-VP16 FLuc: inhibits Gal4-VP16 luciferase reporter, ROR gamma counter-screen. Drosophila S2 Gal4-VP16 UAS-luciferase, luminescence, 20 h. Potency, µM (top dose mostly 53.6 µM), for inactives: at the top dose activity, negative = inhibition, most hits filed as inhibitors. 310,000 tested, 3.5% active;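 note: Gal4-VP16 expression switched on by copper sulfate through the metallothionein promoter; % is set by controls: 0 for no effect and ±100 for the full control effect; nearly all actives have a fitted effect of over 50% in size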
# Chronic BCR inh: inhibitors of chronic active B-cell receptor signaling | AID 493014 | Potency, µM (doses to about 46.1 µM), inactives show at the top dose activity change, negative = inhibition, hits mostly inhibitors | ABC-DLBCL IkBa-CBG/CBR reporter, luminescence ratio, 4 h | 340,000 tested, 0.05% active; active = well fitted inhibition curve with a large enough effect in the signal ratio, with a control signal flat, not every such curve was filed as active; inconclusive = small, poorly fitted or top-dose-only effect, or effect the other way, or a change in a side signal; the % refers to the signal ratio;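 note: plate controls were basal doxycycline-induced cells for no effect and cells given 10 µM MG132 for full effect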
#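 Cell line TMD8 (human ABC DLBCL), stably expressing tet-inducible CBG68-IkBa fusion and CBR; IMDM/0.5% FBS; cpd up to 46 uM; dox induction, 4 h, 37C/5% CO2; dual luminescence; green/red ratio; MG132 control.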
# a7 integrin act: activators of alpha7 integrin expression for muscular dystrophy; alpha7betagal myoblasts, beta-gal FDG fluorescence, 48 h; AID 624291; Potency, µM (doses to about 38.3 µM), for the others: top-dose activation, hits mostly activators; 350,000 tested, 0.064% active;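 note: 100% = response of the positive control SU9516; nearly all actives have a fitted effect of over 60% in size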
#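 alpha7betagal+/- myoblasts (passage 13, 250/well) treated 48 h at 37C with compounds at 1:260 dilution of DMSO stock. Lysed, then beta-galactosidase activity read as FDG fluorescence (ex 480/em 540) after 30 min, with pre-read for autofluorescence.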
# uPA generation: cell surface uPA generation inhibition; cell surface uPA generation assay, qHTS; Potency, µM (doses to about 38.3 µM), inactives show at the highest dose activity change, negative = inhibition, hits mostly inhibitors; 330,000 tested, 0.31% active; AID 540303; active = well fitted inhibition curve with a large enough effect; inconclusive = small, poorly fitted or top-dose-only effect; inactive = no such curve, though single readings can be large or run the other way; tested in mouse RAW 264.7 cells; note: % is set by controls: 0 for no effect and ±100 for the full control effect; nearly all actives have a fitted effect of over 55% in size
# Mito fusion yeast: blocks mitochondrial division or promotes mitochondrial fusion; S. cerevisiae fusion-defective mutant growth rescue, CellTiterGlo 48 h; Potency, µM (highest dose often 46.1 µM), for inactives: at the highest dose growth rescue (activation), usual class: activators; AID 485298; 320,000 tested, 0.23% active; note: % of control where 0% means no effect; nearly all actives have a fitted effect of over 45% in size
#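 Temperature-sensitive fusion-defective S. cerevisiae (e.g. fzo1-1, mgm1-5) were grown with compound in YPEG medium (3% ethanol, 3% glycerol) for 48 hours at 37C. Growth rescue was measured as viability by CellTiterGlo luminescence after 10 minutes at ambient.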
# * hit, by the source's call; u = inconclusive; x = no result shown; [ ] = dose if it differs, or a comment. Unless noted, calls come from the whole dose curve; as a rule, active = well fitted curve in the direction sought with a large enough effect; inconclusive = small, poorly fitted or top-dose-only effect, or another doubt; inactive = no such curve, though single readings can be large; an effect the other way counts as inactive or inconclusive. Potency is the fitted concentration of half-maximal effect.
SMILES,RORgamma inh,Gal4-VP16 FLuc,Chronic BCR inh,a7 integrin act,uPA generation,Mito fusion yeast
CCCNC(=O)c1nnsc1S(=O)(=O)c1ccc(Cl)cc1,1.1µM*,3.2µM*,u,-72%,-15%,-5%
CCNC(=S)Nc1ccc(OCc2nc3ccccc3s2)cc1,13µM*,16µM*,-17%,-23%,2%,-12%
CC(OC(=O)c1cccc(-n2cnnn2)c1)C(=O)NCc1ccccc1 (stereo unspecified),x,x,-11%,-24%,-4%,-3%
Clc1ccc(-n2cccc2CN2CCc3c([nH]c4ccccc34)C2c2ccccn2)nc1 (stereo unspecified),13µM*,-6%,u,-15%,2%,8%
CCCCCCCn1c(NC(=O)CC)nc2ccccc21,0.089µM*,0.63µM*,u,-69%,1%,12%
Cc1nc2ccccc2n1CCc1ccccc1,11µM*,-4%,16%,2%,-14%,-5%
COc1cc(OC)cc(C(=O)NC(=S)NNC(=O)[C@H]2C[C@@H]2c2ccccc2)c1,14µM*,u,-4%,-12%,2%,-13%
O=C(NC1CC1)c1ccc(-c2nc3ccccc3s2)s1,7.9µM*,u,u,-12%,-13%,1%
CC(NC(=O)CSC1=NCCS1)c1ccccc1 (stereo unspecified),5µM*,-4%,-1%,-23%,-4%,-1%
COc1cccc(/C=C2\SC(=O)NC2=O)c1OCc1ccc(C(=O)O)cc1,16%,-19%[10 µM],-2%,17%,-1%,4%
CCc1ccc(Nc2nc(N)nc(CSc3nc4ccccc4s3)n2)cc1,13µM*,u,u,-5%,2%,-13%
CC[C@H](C)[C@H](NC(=O)[C@H](Cc1ccc(O)cc1)NC(=O)[C@H](Cc1cnc[nH]1)NC(=O)[C@H](CCCNC(=N)N)NC(=O)[C@H](CC(C)C)NC(=O)[C@H](C)NC(=O)[C@H](CO)NC(=O)[C@H](Cc1ccc(O)cc1)NC(=O)[C@H](Cc1ccc(O)cc1)NC(=O)[C@H](CCCNC(=N)N)NC(=O)[C@H](C)NC(=O)[C@H](CCSC)NC(=O)[C@H](CC(=O)O)NC(=O)[C@H](CCC(=O)O)NC(=O)[C@H](C)NC(=O)[C@@H]1CCCN1C(=O)[C@H](C)NC(=O)[C@H](CC(=O)O)NC(=O)[C@H](CCC(=O)O)NC(=O)CNC(=O)[C@@H]1CCCN1C(=O)[C@H](CC(N)=O)NC(=O)[C@H](CC(=O)O)NC(=O)[C@@H]1CCCN1C(=O)[C@H](CCCCN)NC(=O)[C@H](CO)NC(=O)[C@@H]1CCCN1C(=O)[C@@H](N)Cc1ccc(O)cc1)C(=O)N[C@@H](CC(N)=O)C(=O)N[C@@H](CC(C)C)C(=O)N[C@H](C(=O)N[C@H](C(=O)N[C@@H](CCCNC(=N)N)C(=O)N[C@@H](CCC(N)=O)C(=O)N[C@@H](CCCNC(=N)N)C(=O)N[C@@H](Cc1ccc(O)cc1)C(N)=O)[C@@H](C)O)[C@@H](C)CC,18%,1%,x,x,x,x
N#Cc1c(Cl)nc(-c2ccncc2)nc1-c1ccccc1,-8%,1%,4%,5%,-3%,-10%
COCCNC(=S)Nc1cc2oc3ccccc3c2cc1OC,5.6µM*,7.1µM*,5%,-23%,3%,-8%
Cc1ccccc1NC(=S)NCc1ccc2c(c1)cc(C)n2C,6.3µM*,11µM*,u,-31%,u,-2%
CCOc1ccc(-n2cc(-c3ccccc3)c3c(N4CCN(c5ccccc5OC)CC4)ncnc32)cc1,x,x,-1%,x,x,x
Cc1ccc(C)c(NC(=S)N2CCN(c3cccc(C(F)(F)F)c3)CC2)c1,4.5µM*,11µM*,8%,0%,-2%,-10%
COc1ccc([C@]23Cc4ccccc4C(O2)C2=C(CC(C)(C)CC2=O)O3)cc1,0%[10 µM],-5%[10 µM],u,x,x,2%[9.22 µM]
O=c1oc2ccccc2c2c1C1O[C@](c3ccsc3)(Cc3c1ccc1ccccc31)O2,u,0%[10 µM],-11%[9.22 µM],x,x,12%[9.22 µM]
CCCn1nnnc1NC(=O)c1cc(Br)ccc1OC,3.2µM*,5.6µM*,0%,-12%,1%,3%
Cc1cc(SCC(=O)Nc2ccc(O)cc2)n2nc(C)c(-c3ccccc3)c2n1,-14%,11%,u,-55%,2%,5%
CC1(C)CC[C@@]23CC[C@]4(C)[C@@](OC2=O)(C3C1)[C@H]1O[C@H]1C1[C@@]2(C)CC[C@H](O)C(C)(C)C2CC[C@]14C (stereo partly specified),x,x,x,14%,16%,x
O=C(N/N=C/c1ccccn1)c1ccc(Cl)c(Cl)c1,u,0.63µM*,u,x,x,23%
Cc1ccccc1-c1nccc(NCc2cccs2)n1,u,1%,x,x,x,x
Cc1cccc(-c2n[nH]c(=S)n2/N=C/c2ccc(C)o2)c1,u,11µM*,6%,8%,-1%,2%
SMILES,RORgamma inh,Gal4-VP16 FLuc,Chronic BCR inh,a7 integrin act,uPA generation,Mito fusion yeast
CCCC(C)(C)C(=O)Nc1ccc(Cl)cc1,-18%,1%,x,x,x,x
NC(=O)CCCn1c(C(=O)c2cc(Cl)c(N)c(Cl)c2)c2ccc([N+](=O)[O-])cc2[n+]1[O-],x,x,-15%,-20%,3.2µM*,-13%
COC(=O)c1ccc(C(=O)OC)c(NC(=S)N2CCCCC2C)c1 (stereo unspecified),16µM*,u,-1%,1%,-4%,10%
Cc1ccnc(SC2CC(=O)N(c3ccc(F)cc3)C2=O)n1 (stereo unspecified),u,u,-3%,12%,-2%,-17%
COCCNC(=S)Nc1ccccc1Cc1ccccc1,3.5µM*,10µM*,0%,-25%,15%,7%
CCOC(=O)c1c(S(=O)(=O)NCC(=O)N(C)c2ccc(C)cc2)c(C)n(C)c1C,x,x,0%,x,x,x
O=C1c2ccccc2C(=O)N1CCCCN(C(=O)c1ccc(Cl)s1)c1ccc(Cl)cc1,8.9µM*,5µM*,-1%,9%,1%,24%
Nc1c(C(=O)Nc2cccc(C(=O)O)c2)sc2nc3c(cc12)CCCC3,2.8µM*,3.2µM*,u,7%,-16%,2%
COc1ccc(Cc2nnc(SCC(=O)Nc3cc(Cl)ccc3OC)[nH]c2=O)cc1,x,x,13%,12%,3%,-9%
C[C@H](C(=O)O)c1cccc(Oc2ccccc2)c1,1%[2.98 µM],-20%[17 µM],x,x,x,x
Cc1cc(Cl)ccc1OCC(=O)NC(=S)Nc1ccc(Cl)cn1,5.6µM*,-6%,5%,-8%,-4%,-5%
O=C(NC(=S)Nc1ccc(S(=O)(=O)N2CCCC2)cc1)C1CCC1,11µM*,-2%,-9%,-31%,2%,8%
C=CC[C@@H]1C=C[C@@H](O/N=C\[C@@H](NS(=O)(=O)c2ccc(C)cc2)[C@H](C)/C=C\CC(=O)OC)[C@@H](CO)O1,6%[10 µM],6%[10 µM],x,x,x,x
Nc1ccc(Oc2ccc([N+](=O)[O-])cc2[N+](=O)[O-])cc1,8.9µM*,3%,-4%,-49%,u,-2%
COC(=O)c1ccc(C(NC(=O)OCc2ccccc2)/C(=C/[C@@H](C)C(=O)NCCc2c[nH]c3ccccc23)c2cccnc2)cc1 (stereo partly specified),34%,-8%,x,x,x,x
S=c1[nH]nc(C2CCCCC2)n1/N=C/c1ccncc1,u,-14%,12%,37%,-12%,-8%
CCOC(=O)c1c(C)[nH]c(C)c1S(=O)(=O)N1CCCC(C(=O)N2CCN(c3ccc(Cl)cc3)CC2)C1 (stereo unspecified),x,x,4%,x,x,x
Cc1cccc(NC(=O)CSc2cc(C)c(C#N)c3nc4ccccc4n23)c1,0.79µM*,u,-9%,-27%,-1%,-4%
C=CC(=O)N=c1sc2ccccc2n1-c1ccccc1,10µM*,u,u,-67%,-14%,14%
CSC(N)=NCCC[C@H](N)C(=O)O,x,x,x,x,x,1%
COCc1nc2ccccc2n1Cc1ccccc1,4%,u,20%,-8%,-1%,-2%
CC1=CC(=O)C(C(C)C)=C/C1=N/OC(=O)c1cccc([N+](=O)[O-])c1,1µM*,u,u,-47%,-20%,3%
